About 83,000 compounds went through this panel and 20% of them were active in at least one assay; those are over-represented in the sample as a whole.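 Assay: single dose, 48 h. Readout: percent growth (0 = no net growth; negative = cell death). Active: <10.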 Activity calls are given as the source filed them.
How the values were obtained:
Test in all cases: NCI-60 one-dose screen, 48 h (100 = growth as untreated, 0 = no growth, -100 = all killed)
SR leukemia = conditions: 10 µM unless noted
RPMI-8226 leukemia = conditions: 10 µM unless noted
OVCAR-8 ovarian = conditions: 10 µM unless noted
OVCAR-5 ovarian = conditions: 10 µM unless noted
OVCAR-4 ovarian = conditions: 10 µM unless noted
SK-OV-3 ovarian = conditions: 10 µM unless noted
IGROV1 ovarian = conditions: 10 µM unless noted
OVCAR-3 ovarian = conditions: 10 µM unless noted
NCI/ADR-RES ovarian = conditions: 10 µM unless noted
T-47D breast = conditions: 10 µM unless noted
BT-549 breast = conditions: 10 µM unless noted
MDA-MB-435 melanoma = conditions: 10 µM unless noted
SW-620 colon = conditions: 10 µM unless noted
MCF7 breast = conditions: 10 µM unless noted
HCT-116 colon = conditions: 10 µM unless noted
KM12 colon = conditions: 10 µM unless noted
HCC-2998 colon = conditions: 10 µM

Measured: growth

CC(C)NC[C@@H](C(=O)N1CCN(c2ncnc3c2[C@H](C)C[C@H]3O)CC1)c1ccc(Cl)cc1
active: SK-OV-3 ovarian -9.72% | IGROV1 ovarian 0.674% | T-47D breast -9.42%
inactive: SR leukemia 45.5% | RPMI-8226 leukemia 61.2% | OVCAR-8 ovarian 68.3% | OVCAR-5 ovarian 54.4% | OVCAR-4 ovarian 77.5% | OVCAR-3 ovarian 49.7% | NCI/ADR-RES ovarian 84.2% | BT-549 breast 25.2% | MDA-MB-435 melanoma 68.2% | SW-620 colon 71.4% | MCF7 breast 30.9% | HCT-116 colon 61.4% | KM12 colon 18.9%

COc1ccc(C2OC(c3cc(-c4cc5ccccc5o4)nn3-c3ccccc3)=NN2C(C)=O)cc1 (centres undefined)
inactive: SR leukemia 93.1% | RPMI-8226 leukemia 101% | OVCAR-8 ovarian 99.5% | OVCAR-5 ovarian 94% | OVCAR-4 ovarian 96.3% | SK-OV-3 ovarian 103% | IGROV1 ovarian 89.4% | OVCAR-3 ovarian 95.3% | NCI/ADR-RES ovarian 92.2% | T-47D breast 86.5% | BT-549 breast 97.2% | MDA-MB-435 melanoma 108% | SW-620 colon 107% | MCF7 breast 100% | HCT-116 colon 88.6% | KM12 colon 107%

C[C@@H](N)c1ccc(C(=O)Nc2ccnc3[nH]ccc23)cc1
inactive: RPMI-8226 leukemia 64.7% | OVCAR-8 ovarian 36.2% | OVCAR-5 ovarian 42.9% | OVCAR-4 ovarian 69.9% | IGROV1 ovarian 27.9% | OVCAR-3 ovarian 57.9% | NCI/ADR-RES ovarian 84% | T-47D breast 61.9% | BT-549 breast 13.9% | MDA-MB-435 melanoma 80.4% | SW-620 colon 20.5% | MCF7 breast 42.7% | HCT-116 colon 14.4% | KM12 colon 30.3%
active: SR leukemia 9.45% | SK-OV-3 ovarian -45.2%

COC1CCC(N2C(=O)CNc3ncc(-c4ccc(C(C)(C)O)nc4)nc32)CC1 (centres undefined)
active: SR leukemia -0.973% | RPMI-8226 leukemia -2.19% | OVCAR-8 ovarian 5.09% | OVCAR-5 ovarian 9.72% | OVCAR-4 ovarian -7.38% | SK-OV-3 ovarian -27.6% | IGROV1 ovarian -2.9% | OVCAR-3 ovarian 8.66% | NCI/ADR-RES ovarian 3.73% | T-47D breast -24% | BT-549 breast -8.77% | MDA-MB-435 melanoma -27.9% | MCF7 breast 3.23% | KM12 colon 7.39%
inactive: SW-620 colon 12% | HCT-116 colon 11.4%

CC(=O)NCC(=O)N1[C@@H]2CC[C@H]1c1ccc(Nc3ncc(C(F)(F)F)c(NC4CCC4)n3)cc12
inactive: RPMI-8226 leukemia 71.4% [2.5 µM] | OVCAR-8 ovarian 55.3% [2.5 µM] | OVCAR-5 ovarian 32.4% [2.5 µM] | OVCAR-4 ovarian 64.4% [2.5 µM] | SK-OV-3 ovarian 15.9% [2.5 µM] | IGROV1 ovarian 31.5% [2.5 µM] | OVCAR-3 ovarian 67.8% [2.5 µM] | NCI/ADR-RES ovarian 59.7% [2.5 µM] | T-47D breast 88.4% [2.5 µM] | BT-549 breast 36.3% [2.5 µM] | MDA-MB-435 melanoma 39.9% [2.5 µM] | SW-620 colon 16.3% [2.5 µM] | MCF7 breast 25.1% [2.5 µM] | HCT-116 colon 13.4% [2.5 µM]
active: SR leukemia 2.18% [2.5 µM] | KM12 colon 3.64% [2.5 µM]

CN(C)C1CCN(C(=O)c2ccc(NC(=O)Nc3ccc(-c4nc(N5CCOCC5)nc(N5CCOCC5)n4)cc3)cc2)CC1
active: SR leukemia 3.59% [2.5 µM] | RPMI-8226 leukemia -2.37% [2.5 µM] | OVCAR-8 ovarian -20.9% [2.5 µM] | OVCAR-5 ovarian -2.63% [2.5 µM] | OVCAR-4 ovarian -29.9% [2.5 µM] | SK-OV-3 ovarian -51.9% [2.5 µM] | IGROV1 ovarian -54.8% [2.5 µM] | OVCAR-3 ovarian 2.07% [2.5 µM] | T-47D breast -45.3% [2.5 µM] | BT-549 breast -10.1% [2.5 µM] | MDA-MB-435 melanoma -16.6% [2.5 µM] | SW-620 colon 8.13% [2.5 µM] | MCF7 breast 3.87% [2.5 µM] | KM12 colon 5.58% [2.5 µM]
inactive: NCI/ADR-RES ovarian 95.6% [2.5 µM] | HCT-116 colon 12.8% [2.5 µM]

CCN(CC)CCN1C(=O)c2cccc3c(-c4ccc5c(c4)ncn5C4CCCCC4)ccc(c23)C1=O
inactive: OVCAR-8 ovarian 25.9% | OVCAR-5 ovarian 36.4% | OVCAR-4 ovarian 32.9% | SK-OV-3 ovarian 21.2% | IGROV1 ovarian 28.4% | OVCAR-3 ovarian 44.8% | NCI/ADR-RES ovarian 21.8% | MDA-MB-435 melanoma 17% | SW-620 colon 11.2% | HCC-2998 colon 36.7% | KM12 colon 24.3%
active: SR leukemia -14% | RPMI-8226 leukemia -33% | T-47D breast -9.17% | BT-549 breast 4.57% | MCF7 breast -7%

O=C(Cc1ccc(-c2ccc(OCCN3CCOCC3)cc2)cn1)NCc1ccccc1
inactive: RPMI-8226 leukemia 14.5% | OVCAR-5 ovarian 29.9% | OVCAR-4 ovarian 47.9% | IGROV1 ovarian 15.5% | OVCAR-3 ovarian 20.3% | SW-620 colon 21.3% | MCF7 breast 10.7%
active: SR leukemia 6.9% | OVCAR-8 ovarian 1.32% | SK-OV-3 ovarian -11.9% | NCI/ADR-RES ovarian 0.0856% | BT-549 breast 3.61% | MDA-MB-435 melanoma -21.8% | HCT-116 colon 6.1% | HCC-2998 colon 8.15% | KM12 colon 6.91%

CN1CC[C@H](c2c(O)cc(O)c3c(=O)cc(-c4ccccc4Cl)oc23)[C@H](O)C1
active: SR leukemia -0.341% | RPMI-8226 leukemia 6.39% | OVCAR-8 ovarian 7.4% | OVCAR-5 ovarian 8.36% | OVCAR-4 ovarian 1.82% | IGROV1 ovarian 4.27% | NCI/ADR-RES ovarian 2.07% | BT-549 breast -8.28% | MDA-MB-435 melanoma -73.3% | SW-620 colon 0.889% | MCF7 breast 4.72% | HCT-116 colon 4.7% | HCC-2998 colon -21.1% | KM12 colon 3.91%
inactive: SK-OV-3 ovarian 10.2% | OVCAR-3 ovarian 17.4%

CN[C@@H]1C[C@H]2O[C@@](C)([C@@H]1OC)n1c3ccccc3c3c4c(c5c6ccccc6n2c5c31)C(=O)N[C@H]4O
active: SR leukemia 1.68% | RPMI-8226 leukemia -46.2% | OVCAR-8 ovarian -36.7% | OVCAR-5 ovarian -2.9% | SK-OV-3 ovarian -68.5% | IGROV1 ovarian 0.929% | OVCAR-3 ovarian -31.6% | NCI/ADR-RES ovarian -39.1% | T-47D breast -49.2% | MDA-MB-435 melanoma -79.4% | SW-620 colon -6.96% | MCF7 breast -46.8% | HCT-116 colon -49.3% | HCC-2998 colon -74.5%
inactive: OVCAR-4 ovarian 16%

CC#CC(=O)N1CCC[C@H]1c1nc(-c2ccc(C(=O)Nc3ccccn3)cc2)c2c(N)nccn12
inactive: SR leukemia 68.3% | RPMI-8226 leukemia 79.7% | OVCAR-8 ovarian 77.8% | OVCAR-5 ovarian 78.5% | OVCAR-4 ovarian 99.5% | IGROV1 ovarian 64.8% | OVCAR-3 ovarian 86.5% | NCI/ADR-RES ovarian 94.3% | T-47D breast 58.1% | MDA-MB-435 melanoma 91.5% | SW-620 colon 112% | MCF7 breast 77.5% | HCT-116 colon 83.7% | KM12 colon 91.8%
active: SK-OV-3 ovarian -0.746%

Cn1ccnc1C(=O)/C=C/c1ccc(CC(=O)Nc2ccc(S(F)(F)(F)(F)F)cc2)cc1
active: SR leukemia 0.968% | RPMI-8226 leukemia -18.8% | OVCAR-8 ovarian -14.1% | OVCAR-5 ovarian -38.1% | IGROV1 ovarian -17.5% | OVCAR-3 ovarian 6.7% | T-47D breast -7.73% | BT-549 breast -50.6% | SW-620 colon 3.88% | HCT-116 colon -63.5% | HCC-2998 colon -65.1%
inactive: OVCAR-4 ovarian 17.5% | SK-OV-3 ovarian 18.4% | MDA-MB-435 melanoma 15.1% | MCF7 breast 10.2%

Cc1cc(C(=O)NOCCO)c(Nc2ccc(I)cc2F)n(C)c1=O
inactive: SR leukemia 71.3% | RPMI-8226 leukemia 78.8% | OVCAR-8 ovarian 67.9% | OVCAR-5 ovarian 20.3% | OVCAR-4 ovarian 71.3% | SK-OV-3 ovarian 57.3% | IGROV1 ovarian 28% | OVCAR-3 ovarian 106% | NCI/ADR-RES ovarian 76.2% | T-47D breast 103% | MDA-MB-435 melanoma 35.4% | SW-620 colon 24.8% | MCF7 breast 94.7% | HCT-116 colon 15.2% | KM12 colon 28.4%
active: HCC-2998 colon -16.6%

CC1(O)CCC2CC3OC3(C)CCC3OC3(C)C(O)CC1C2(C)C (centres undefined)
inactive: SR leukemia 104% | RPMI-8226 leukemia 84.4% | OVCAR-8 ovarian 87.3% | OVCAR-5 ovarian 120% | OVCAR-4 ovarian 91.1% | SK-OV-3 ovarian 109% | IGROV1 ovarian 70% | OVCAR-3 ovarian 118% | NCI/ADR-RES ovarian 112% | T-47D breast 116% | MDA-MB-435 melanoma 113% | SW-620 colon 99.2% | MCF7 breast 105% | HCT-116 colon 121% | KM12 colon 112%

CC[C@@H]1C(=O)N(C)c2cnc(Nc3ccc(C(=O)NC4CCC(N5CCN(CC6CC6)CC5)CC4)cc3OC)nc2N1C(C)C (some centres undefined)
active: SR leukemia -11.5% | RPMI-8226 leukemia -42.8% | OVCAR-8 ovarian 1.34% | SK-OV-3 ovarian -68.8% | IGROV1 ovarian -18.5% | OVCAR-3 ovarian -13.8% | T-47D breast 7.48% | MDA-MB-435 melanoma -29.6% | MCF7 breast -24% | KM12 colon 4.24%
inactive: OVCAR-5 ovarian 22.5% | OVCAR-4 ovarian 24.8% | NCI/ADR-RES ovarian 25.8% | BT-549 breast 18.3% | SW-620 colon 12.2%

Clc1nc(Cl)c2ncn(CC#CCn3cnc4c(Cl)nc(Cl)nc43)c2n1
active: SR leukemia -52.6% | RPMI-8226 leukemia -56.6% | OVCAR-8 ovarian -34.8% | OVCAR-5 ovarian -2.99% | OVCAR-4 ovarian -70.8% | IGROV1 ovarian -75.4% | OVCAR-3 ovarian -90.9% | MDA-MB-435 melanoma 4.04% | SW-620 colon -44.7% | MCF7 breast -22.8% | HCT-116 colon -34.6% | KM12 colon -45.8%
inactive: SK-OV-3 ovarian 87.5% | NCI/ADR-RES ovarian 59.8%

O=C(N/N=C/c1ccc(Cl)cc1)c1cc(-c2cc3ccccc3o2)nn1-c1ccccc1
inactive: SR leukemia 87.9% | RPMI-8226 leukemia 47.6% | OVCAR-8 ovarian 93.7% | OVCAR-5 ovarian 101% | OVCAR-4 ovarian 87.3% | SK-OV-3 ovarian 94% | IGROV1 ovarian 65.9% | OVCAR-3 ovarian 106% | NCI/ADR-RES ovarian 93.4% | MDA-MB-435 melanoma 103% | SW-620 colon 101% | MCF7 breast 85.6% | HCT-116 colon 92.3% | KM12 colon 102%

O=C(Cc1ccc(/C=C/C(=O)c2ncc[nH]2)cc1)Nc1ccc(Br)cc1
inactive: OVCAR-5 ovarian 18.7% | OVCAR-4 ovarian 46.4% | SK-OV-3 ovarian 70.2% | NCI/ADR-RES ovarian 13.4% | BT-549 breast 20.5% | MDA-MB-435 melanoma 43.5% | MCF7 breast 11.8% | HCC-2998 colon 78.6%
active: SR leukemia 5.06% | RPMI-8226 leukemia -13.3% | OVCAR-8 ovarian 6.77% | IGROV1 ovarian 8.48% | OVCAR-3 ovarian 9.63% | SW-620 colon 2.37% | HCT-116 colon -40.2% | KM12 colon -43.3%
